# PubChem BioAssay (NCI)
# About 79,000 compounds went through this panel and 15% of them were active in at least one assay; those are over-represented in the sample as a whole. The source made the active and inactive calls. No stated cut-off is given here; in the data, active means growth inhibition above about 70%; inactive means the rest.
# Test: NCI Yeast Anticancer Drug Screen. Data for the rad50 strain (AID 155);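 further: 0% = growth of vehicle-only cultures of the same strain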
# Conditions: S. cerevisiae rad50 strain growth inhibition; at 50.0 µM; active compounds read high
# In short: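 A DNA repair-deficient yeast mutant serves as the test organism; compound-induced growth inhibition is calculated against vehicle-treated cells.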
row,Structure (SMILES),growth inhibition
1,CCOC(=O)c1csc(N)n1,-24.5% (inactive)
2,CS/C(=C\c1ccc2ccccc2[n+]1C)N1CCN(CCCO)CC1,23.4% (inactive)
3,COc1ccc(Cc2ccc(OC)c3ccccc23)c2ccccc12,9.65% (inactive)
4,Cn1c(N(CCO)CCO)cnc1[N+](=O)[O-],11.7% (inactive)
5,Cc1cc(S(=O)(=O)NC(=NCC(=O)NN)NN)c(S)cc1Cl,-9.85% (inactive)
6,C=CCN1C(=O)c2ccccc2C1=O,24.3% (inactive)
7,OCC1OC(n2ncc3c(Nc4ccccc4)ncnc32)C(O)C1O (stereo not given),17.1% (inactive)
8,COc1ccc([N+](=O)[O-])c(OC)c1,4.4% (inactive)
9,O=C1C(=O)c2ccccc2C(O)=C1CC=C(Cl)Cl,-3.9% (inactive)
10,CC(=O)SCC(C)CCl (stereo not given),-12.4% (inactive)
11,Cc1ccnc(N=C(N)Nc2cc(C)ccn2)c1,19.6% (inactive)
12,Nc1c(Cl)ncnc1Cl,-13.8% (inactive)
13,CCOC(=O)C1OC1(C)c1ccc(Cl)cc1 (stereo not given),6.1% (inactive)
14,CCC(=O)Oc1cc(C(C)(C)C)c(OC(=O)CC)cc1C(C)(C)C,3.45% (inactive)
15,COc1cc(Cc2cc(OC)c(OC)c(OC)c2)ccc1O,-23.4% (inactive)
16,O=C(O)C(Nc1ccccc1)c1ccccc1 (stereo not given),13.4% (inactive)
17,COc1cc2nccnc2c(N)c1OC,14.6% (inactive)
18,CC(C)CC(O)CC(C)C,1.25% (inactive)
19,N#CCCCCCCC(N)=O,4.4% (inactive)
20,CCOP(=O)(OCC)/C(C#N)=C/c1cnc(-c2ccccc2)[nH]1,-38% (inactive)

row,Structure (SMILES),growth inhibition
1,CSc1nc(N(C)C)c2[nH]c(C)nc2n1,7.2% (inactive)
2,C=C1C(=O)O[C@@H]2[C@H]1CC[C@H](C)[C@@H]1CCC(=O)[C@@]21C,10% (inactive)
3,Cc1ccc(S(=O)(=O)N2CCC(C(=O)O)(c3ccccc3)CC2)cc1,-14.9% (inactive)
4,O=C1c2ccccc2CN1c1ccc(O)cc1,5.65% (inactive)
5,O=[N+]([O-])c1ccc(N2CCN=N2)cc1,-24.2% (inactive)
6,CCN1C(=O)C(=O)C(CC)(CC)C1=O,-8.4% (inactive)
7,FC1(F)ON2CCc3ccccc3C2[C@H]1c1ccccc1 (stereo not given in full),13.3% (inactive)
8,N#CC(c1ccccc1)C1CCCCC1 (stereo not given),-8.65% (inactive)
9,CCN(CC)CCNC(=O)c1ccc(NCN2C(=O)NC(c3ccccc3)(c3ccccc3)C2=O)cc1,-24.1% (inactive)
10,O=c1c2c(no[n+]2[O-])c2ccccc2n1-c1ccccc1,96.7% (active)
11,CC(=O)OCC1OC(n2cccnc2=O)C(OC(C)=O)C1OC(C)=O (stereo not given),-0.55% (inactive)
12,OC(CC1CCCC(CC(O)c2ccccc2)N1CCc1ccccc1)c1ccccc1 (stereo not given),24.8% (inactive)
13,Cc1c(-c2ccc(Cl)cc2)n[nH]c1-c1[nH]nc(-c2ccc(Cl)cc2)c1C,-2.3% (inactive)
14,N=c1sc2ccccc2n1CC(=O)O,2.2% (inactive)
15,CCOc1ccc(Cc2ccc3c(c2)OCO3)cc1C,-17.2% (inactive)
16,Cc1cc(O)c(C(C)C)cc1N=O,22.2% (inactive)
17,CCC(=O)OCCSCCOC(=O)CC,5.65% (inactive)
18,C[Si](C)(C)CN=P(c1ccccc1)(c1ccccc1)c1ccccc1,-29.6% (inactive)
19,CC(=O)Oc1cccc(/C=C/C(=O)O)c1,19% (inactive)
20,CCCCOC1NC(=O)NC(=O)C1(F)C(=O)OCC (stereo not given),4% (inactive)

# Test: NCI Yeast Anticancer Drug Screen. Data for the mec2-1 strain (AID 157)
# Conditions: S. cerevisiae mec2-1 strain, at 50.0 µM, active compounds read high
# In short: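 Compounds were applied to mec2-1 yeast cells. Their growth was then compared with that of vehicle-treated cultures to give growth inhibition.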
row,Structure (SMILES),growth inhibition
1,CCOC(=O)c1csc(N)n1,7.35% (inactive)
2,CS/C(=C\c1ccc2ccccc2[n+]1C)N1CCN(CCCO)CC1,10% (inactive)
3,COc1ccc(Cc2ccc(OC)c3ccccc23)c2ccccc12,-2.45% (inactive)
4,Cn1c(N(CCO)CCO)cnc1[N+](=O)[O-],8.8% (inactive)
5,Cc1cc(S(=O)(=O)NC(=NCC(=O)NN)NN)c(S)cc1Cl,2.65% (inactive)
6,C=CCN1C(=O)c2ccccc2C1=O,-3.2% (inactive)
7,OCC1OC(n2ncc3c(Nc4ccccc4)ncnc32)C(O)C1O (stereo not given),18.3% (inactive)
8,COc1ccc([N+](=O)[O-])c(OC)c1,-19.1% (inactive)
9,O=C1C(=O)c2ccccc2C(O)=C1CC=C(Cl)Cl,5.5% (inactive)
10,CC(=O)SCC(C)CCl (stereo not given),-47.6% (inactive)
11,Cc1ccnc(N=C(N)Nc2cc(C)ccn2)c1,26.4% (inactive)
12,Nc1c(Cl)ncnc1Cl,8.3% (inactive)
13,CCOC(=O)C1OC1(C)c1ccc(Cl)cc1 (stereo not given),3.8% (inactive)
14,CCC(=O)Oc1cc(C(C)(C)C)c(OC(=O)CC)cc1C(C)(C)C,-13.9% (inactive)
15,COc1cc(Cc2cc(OC)c(OC)c(OC)c2)ccc1O,-8.5% (inactive)
16,O=C(O)C(Nc1ccccc1)c1ccccc1 (stereo not given),3.75% (inactive)
17,COc1cc2nccnc2c(N)c1OC,7.65% (inactive)
18,CC(C)CC(O)CC(C)C,-25.1% (inactive)
19,N#CCCCCCCC(N)=O,-0.9% (inactive)
20,CCOP(=O)(OCC)/C(C#N)=C/c1cnc(-c2ccccc2)[nH]1,-4.85% (inactive)

row,Structure (SMILES),growth inhibition
1,CSc1nc(N(C)C)c2[nH]c(C)nc2n1,9.5% (inactive)
2,C=C1C(=O)O[C@@H]2[C@H]1CC[C@H](C)[C@@H]1CCC(=O)[C@@]21C,-0.5% (inactive)
3,Cc1ccc(S(=O)(=O)N2CCC(C(=O)O)(c3ccccc3)CC2)cc1,-0.9% (inactive)
4,O=C1c2ccccc2CN1c1ccc(O)cc1,1.5% (inactive)
5,O=[N+]([O-])c1ccc(N2CCN=N2)cc1,-14.6% (inactive)
6,CCN1C(=O)C(=O)C(CC)(CC)C1=O,-1.75% (inactive)
7,FC1(F)ON2CCc3ccccc3C2[C@H]1c1ccccc1 (stereo not given in full),14.7% (inactive)
8,N#CC(c1ccccc1)C1CCCCC1 (stereo not given),-20% (inactive)
9,CCN(CC)CCNC(=O)c1ccc(NCN2C(=O)NC(c3ccccc3)(c3ccccc3)C2=O)cc1,3.4% (inactive)
10,O=c1c2c(no[n+]2[O-])c2ccccc2n1-c1ccccc1,66% (inactive)
11,CC(=O)OCC1OC(n2cccnc2=O)C(OC(C)=O)C1OC(C)=O (stereo not given),2.75% (inactive)
12,OC(CC1CCCC(CC(O)c2ccccc2)N1CCc1ccccc1)c1ccccc1 (stereo not given),-1.3% (inactive)
13,Cc1c(-c2ccc(Cl)cc2)n[nH]c1-c1[nH]nc(-c2ccc(Cl)cc2)c1C,-1.95% (inactive)
14,N=c1sc2ccccc2n1CC(=O)O,-16.5% (inactive)
15,CCOc1ccc(Cc2ccc3c(c2)OCO3)cc1C,-13.3% (inactive)
16,Cc1cc(O)c(C(C)C)cc1N=O,-7.25% (inactive)
17,CCC(=O)OCCSCCOC(=O)CC,5.65% (inactive)
18,C[Si](C)(C)CN=P(c1ccccc1)(c1ccccc1)c1ccccc1,-12.4% (inactive)
19,CC(=O)Oc1cccc(/C=C/C(=O)O)c1,29.3% (inactive)
20,CCCCOC1NC(=O)NC(=O)C1(F)C(=O)OCC (stereo not given),-9.75% (inactive)
